Test results reported in PubChem BioAssay.

Legend:
PEG-3 [1] = target: PEG-3 (UniProt Q6IN02); assay: inhibition of PEG-3 promoter-driven reporter – cell-based, HeLa, luciferase, CREF/GAPDH counter-screen panel, dose response (AID 624167); conditions: CREF/GAPDH counter-screens; HeLa PEG-Prom luciferase reporter, overnight, run 1, dose range 1, at 100 µM (top of the series) unless noted
PEG-3 [2] = target: PEG-3 (UniProt Q6IN02); assay: as above; conditions: CREF/GAPDH counter-screens; HeLa PEG-Prom luciferase reporter, overnight, run 2, dose range 1, at 100 µM (top of the series) unless noted
Rat fibroblasts (CREF) [3] = assay: as above; conditions: CREF/GAPDH counter-screens; run 1, dose range 1, at 100 µM (top of the series)
Rat fibroblasts (CREF) [4] = assay: as above; conditions: CREF/GAPDH counter-screens; run 2, dose range 1, at 100 µM (top of the series)
[5] = target: Tumor necrosis factor receptor superfamily member 10B (Homo sapiens) (UniProt O14763); assay: viability loss of caspase-8 NB7 cells with TRAIL – with/without TRAIL, luminescence panel, confirmation (AID 651596); conditions: NB7 neuroblastoma + caspase-8, TRAIL sensitization, NB7 Caspase-8, with TRAIL, mean of runs, at 10 µM, stronger effect = higher value
[6] = as above; conditions: NB7 neuroblastoma + caspase-8, without TRAIL, NB7 Caspase-8, without TRAIL, mean of runs, at 10 µM

Sequence of PEG-3 (Q6IN02 whole entry, looked up): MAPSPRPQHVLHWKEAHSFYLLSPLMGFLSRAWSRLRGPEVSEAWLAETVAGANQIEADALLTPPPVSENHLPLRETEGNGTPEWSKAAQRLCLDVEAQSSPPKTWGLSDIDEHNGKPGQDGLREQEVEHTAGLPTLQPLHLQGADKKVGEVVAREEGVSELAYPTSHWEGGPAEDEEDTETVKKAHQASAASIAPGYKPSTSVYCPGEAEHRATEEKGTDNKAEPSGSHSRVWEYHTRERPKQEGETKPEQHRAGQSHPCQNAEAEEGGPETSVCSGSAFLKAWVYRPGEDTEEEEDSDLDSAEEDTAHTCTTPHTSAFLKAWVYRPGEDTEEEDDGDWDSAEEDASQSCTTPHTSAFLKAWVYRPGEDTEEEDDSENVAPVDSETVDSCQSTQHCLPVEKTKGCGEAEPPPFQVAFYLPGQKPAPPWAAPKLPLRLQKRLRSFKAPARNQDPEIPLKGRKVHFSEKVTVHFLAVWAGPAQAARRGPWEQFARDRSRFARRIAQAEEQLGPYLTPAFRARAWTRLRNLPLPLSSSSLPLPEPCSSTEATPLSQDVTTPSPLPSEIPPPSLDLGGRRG
Sequence of Tumor necrosis factor receptor superfamily member 10B (Homo sapiens) (O14763 whole entry, looked up): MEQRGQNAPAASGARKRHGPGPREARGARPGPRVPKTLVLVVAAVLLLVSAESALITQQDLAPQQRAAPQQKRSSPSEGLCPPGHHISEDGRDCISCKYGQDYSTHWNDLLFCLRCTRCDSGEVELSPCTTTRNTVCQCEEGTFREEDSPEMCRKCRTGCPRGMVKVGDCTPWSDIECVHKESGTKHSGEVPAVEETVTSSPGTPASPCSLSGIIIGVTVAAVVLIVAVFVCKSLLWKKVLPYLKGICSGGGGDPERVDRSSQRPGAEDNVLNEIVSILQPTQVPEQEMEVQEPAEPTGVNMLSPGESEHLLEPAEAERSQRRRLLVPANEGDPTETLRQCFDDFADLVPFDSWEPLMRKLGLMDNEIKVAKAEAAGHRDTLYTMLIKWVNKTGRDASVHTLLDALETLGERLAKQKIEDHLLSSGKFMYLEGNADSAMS

Row | SMILES | inhibition (PEG-3 [1]) [%] | inhibition (PEG-3 [2]) [%] | inhibition (Rat fibroblasts (CREF) [3]) [%] | inhibition (Rat fibroblasts (CREF) [4]) [%] | activity [5] [%] | activity [6] [%]
1 | CC(C)(C)C(=O)Nc1ccc(NC(=O)c2ccco2)nc1 | 102 | 101 | 100 | 100 | 98.7 | 98.5
2 | Cc1ccccc1OCC(O)CNC1CCC(NCC(O)COc2ccccc2C)CC1 (stereo not drawn) | 94.1 | 95.8 | 98.1 | 97.9 | 94.4 | 99.8
3 | Cc1cccc(/C=N/Nc2ccc3ccccc3n2)c1 | 101 | 101 | 94.2 | 96.2 | 82.4 | 78.5
4 | Cc1cc(C(=O)CN2C(=O)c3ccccc3S2(=O)=O)c(C)n1CC1CCCO1 (stereo not drawn) | 102 | 99.2 | 99.2 | 89.4 | 87.9 | 89
5 | CN(C)CCCN(C(=O)c1ccc(S(=O)(=O)N2CCc3ccccc3C2)cc1)c1nc2ccc(F)cc2s1 | 102 | 98.9 | 99 | 98.9 | 48.5 | 17.1
6 | C/C(=N/NC(=O)c1cc(C2CC2)[nH]n1)c1cccs1 | 92.3 | 87.2 | 95.4 | 96.2 | 70.8 | 70.8
7 | CC1=CC2C(C(O)CC3(C)C2CC(C)C32OCOC23COCO3)C2(C)C/C(=C\O)C(=O)C=C12 (stereo not drawn) | 102 | 101 | 100 | 100 | 94.3 | 98.1
8 | COc1ccc(OCc2cccc(C(=O)O)c2)cc1 | 98.7 | 102 | 90.9 | 89.6 | 62.9 | 55.2
9 | CN1CCN(c2ccc(-c3ccc4ccccc4n3)cc2)CC1 | 99.5 | 101 | 98.1 | 98.6 | 88.5 | 84.3
10 | COc1ccc(-c2nc(-c3ccccn3)no2)cc1 | 99.7 | 96.8 | 99.9 | 99.4 | 96.7 | 95.7
11 | CN(C)c1ccc(Nc2nc(N)c3ccccc3n2)cc1 | 97.9 | 99.2 | 97.2 | 98 | 95.9 | 95.8
12 | COc1cc(/C=N/O)ccc1OCc1ccc(C(=O)O)cc1 | 88.6 | 90.2 | 92 | 91.3 | 72.7 | 65.7
13 | NC(C(=O)O)C1ON=C(Cl)C1O (stereo not drawn) | 41.4 | 43.8 | -3.88 | 9.67 | 82.5 | 88.3
